SMILES strings stand for the structures. Out of some 52,000 compounds screened, about 4,300 (8.3%) were called active. The list comes from a sample in which actives are over-represented; it also holds similar structures and randomly drawn compounds. Values without a mark were called inactive. No stated cut-off is given here; in the data, active means survival mostly below about 52% (no sharp cut-off); inactive means mostly above about 56%.

The assay concerns DeltatarO mutant. The assay is described as follows: S. aureus survival, RN4220 and DeltatarO strains – OD600, teichoic acid synthesis inhibitors, primary screen (AID 463173). As to conditions: S. aureus RN4220 wild type/DeltatarO growth, OD600, 18 h, stronger effect = lower value, screened at 18.75 µg/mL (by protocol).
Turning to `CCc1ccc(-c2nc(SCC(=O)NCC3CCCO3)c(-c3ccc(C)cc3)[nH]2)cc1` (configuration not stated), the survival was 103%.

Take `COc1ccc(-c2nc3n(n2)C(c2ccc(OC)cc2)C(C(=O)Nc2cccnc2)=C(C)N3)cc1` (configuration not stated): the survival was 89%.

Take `Cc1nc(CC(=O)Nc2cccc(C)c2C)cs1`: the survival was 39% (active).

`COc1ccc2cc(CNc3ccc(OC)c(OC)c3)c(=O)n(CC(=O)Nc3ccc(C)cc3)c2c1`: the survival is 74%.

As to `Cc1ccc(NS(=O)(=O)c2ccc3c(c2)CCCN3C(=O)C2CCC2)c(C)c1`, the survival is 85%.

For `COc1ccc(-c2nc3scc(CCNS(=O)(=O)c4c(C)cc(C)cc4C)n3n2)cc1OC`, the survival is 85%.

As to `CCN(c1ccc(OC)cc1)S(=O)(=O)c1nnc(NC(=O)c2ccccc2Cl)s1`, the survival is 46% (active).

On to `CCc1nnc(NC(=O)c2nc(S(=O)(=O)Cc3cccc(C)c3)ncc2Cl)s1`, for which the survival was 31% (active).

For the compound `CCOCCCNC(=O)c1ccc2c(c1)NC(=O)C(CS(=O)(=O)Cc1ccc(F)cc1Cl)N2` (configuration not stated), the survival was 88%.

On to `Cn1c(=O)c(=O)n(C)c2cc(S(=O)(=O)CCC(=O)Nc3ccc(F)cc3)ccc21`, for which the survival is 83%.

For the compound `CCc1ccc(NC(=O)c2cccc(N3CCCS3(=O)=O)c2)cc1`, the survival is 81%.

In the case of `COCCNC(=O)c1ccc(-c2nc(CS(=O)(=O)c3ccccc3)c(C)o2)cc1`, the survival was 119%.

Take `COc1ccc(CC(=O)NCc2ccc3c(c2)CCN3C(=O)c2cccc(C)c2)cc1`: the survival is -4% (active).

As for `COc1cccc2c1ncc1c(-c3ccc(C)cc3)nn(-c3cccc([N+](=O)[O-])c3)c12`, the survival is 87%.

As to `CC1CCN(S(=O)(=O)c2cc3c4c(c2)CC(=O)N4CCC3)CC1`, the survival was 102%.

For `CCOC(=O)c1cc2c(=O)n3ccccc3nc2n(CC(C)C)c1=NC(=O)C(C)Oc1ccccc1` (configuration not stated), the survival is 165%.

On to `CCCC(=O)Nc1ccc(-c2nc3ncccc3o2)cc1C`, for which the survival is 69%.

Consider `COc1ccc(C)cc1NC(=O)C(Cc1ccccc1)NS(=O)(=O)c1ccc(Br)s1` (configuration not stated), for which the survival was 131%.

For `N#Cc1c(-n2ncnc2-c2cccc(Br)c2)sc2c1CCCCC2`, the survival was 23% (active).

With `O=C(Nc1ccc(Br)cc1)c1ccc2c3c(onc13)-c1ccccc1C2=O`, the survival was 72%.

Regarding `CCOC(=O)CNC(=O)Nc1cc(C(=O)NCc2cccc(F)c2)ccc1N1CCCC1`, the survival was 74%.

Consider `Cc1ccc(CCNC(=O)c2cc3c(s2)-c2ccccc2OC3)cc1`, for which the survival was 82%.

Take `CCN1CC=C2C(C1)C(c1ccc(Cl)s1)C(C#N)=C(N)C2(C#N)C#N` (configuration not stated): the survival is 105%.

As to `COc1cccc(NC(=O)c2oc3ccccc3c2NC(=O)c2cc3ccccc3o2)c1`, the survival is 51%.

As for `Cc1cc(NC(=O)CCCn2c(C)c3cnn(-c4ccccc4)c(=O)c3c2C)ccc1Br`, the survival is 71%.

As to `CCN(CC)CCCNC(=O)c1ccc2c(=O)n(CCc3ccccc3)c(=O)[nH]c2c1`, the survival was 82%.

On to `Cc1cccc(NC(=O)CSc2nc3ccccc3nc2N2CCOCC2)c1C`, for which the survival is 51%.

Source of the values: PubChem BioAssay AID463173 (ICCB-Longwood Screening Facility, Harvard Medical School, 2010).
